Assay outcomes (PubChem BioAssay)
Most compounds without a hit are left out; they make up all but 2.1% or so of the library.
TDP43 rescue – TDP-43 toxicity inhibition in yeast | Potency, µM (titrated, usually from 46.1 µM), inactives show top-dose growth rescue (activation), hits mostly activators | hit rate 1.8% among 410,000 | TDP-43 expressing yeast growth rescue, BacTiter-Glo, 24 h; also: % of control where 0% means no effect; nearly all actives have a fitted effect of over 50% in size
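Galactose-induced TDP-43 yeast, OD600=0.02, compound pinned; 24 hr, 30 deg C; BacTiter-Glo luminescence for growth. Inhibitors of TDP-43 toxicity read as activators.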
aSyn rescue – rescues yeast growth from alpha-synuclein toxicity | hit rate 0.14% among 370,000 | Yeast expressing alpha-synuclein, growth rescue, BacTiter-Glo, 24 h | Potency, µM (highest dose often 46.1 µM), for inactives: top-dose growth rescue (activation), hits mostly activators; also: % of control where 0% means no effect; nearly all actives have a fitted effect of over 65% in size
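Galactose-induced alpha-syn yeast (OD600=0.02, raffinose-pregrown) + pinned cpd, 24 hr, 30 deg C; growth by BacTiter-Glo luminescence. Growth restoration scores as activation.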
PTAP TSG101 blk – blocks PTAP/TSG101 interaction to inhibit HIV-1 budding | Q99816 | Fluorescence polarization, FITC-PTAP peptide / Tsg101 binding | Potency, µM (doses to about 115 µM), inactives show top-dose activity change, negative = inhibition, actives largely listed as inhibitors | 340,000 tested, under 10 active; active = well fitted inhibition curve with a large enough effect in the main read-out, with a control signal flat, not every such curve was filed as active; inconclusive = small, poorly fitted or top-dose-only effect, or effect the other way, or a change in a side signal; inactive = no such curve, though single readings can be large or run the other way; also: % of control where 0% means no effect
Target sequence (Q99816 whole entry, looked up): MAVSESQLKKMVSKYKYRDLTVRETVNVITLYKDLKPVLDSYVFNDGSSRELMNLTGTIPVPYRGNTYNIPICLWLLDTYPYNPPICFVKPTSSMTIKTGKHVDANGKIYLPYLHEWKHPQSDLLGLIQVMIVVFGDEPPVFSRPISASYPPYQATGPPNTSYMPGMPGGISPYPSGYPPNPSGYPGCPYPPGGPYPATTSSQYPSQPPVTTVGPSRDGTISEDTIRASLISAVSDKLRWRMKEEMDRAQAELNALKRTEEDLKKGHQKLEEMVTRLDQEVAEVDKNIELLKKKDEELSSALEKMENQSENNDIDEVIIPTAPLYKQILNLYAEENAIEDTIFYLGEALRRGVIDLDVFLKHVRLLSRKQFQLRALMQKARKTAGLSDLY
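FP read-out: FITC-PTAP peptide, 50 nM final, binding Tsg101 binding domain, 10 uM final; 20 min, r.t.; 10 mM HEPES pH 7.5, 0.15 M NaCl, 0.01% Tween 20, 3 mM EDTA, 0.1 mM TCEP.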
Abeta rescue – compounds reversing amyloid beta toxicity in yeast; yeast expressing A-beta42, growth rescue, OD600, 48 h; response scale: 0% DMSO, 100% iron-clioquinol control; Potency, µM (highest dose often 46.1 µM), hits mostly activators; hit rate 0.063% among 410,000; also: nearly all actives have a fitted effect of over 55% in size
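Yeast A-beta toxicity model in growth medium with pinned compounds, 48 h at 30 C; growth read as absorbance at 600 nm. Normalized to FeCl3/clioquinol equimolar mix (positive) and DMSO (negative).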
FUS suppressor – FUS proteinopathy suppression in yeast. Potency, µM (highest dose often 76.6 µM), actives largely listed as activators. S. cerevisiae FUS-expressing, growth rescue, OD600, 24 h. hit rate 0.24% among 390,000;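 also: plate controls were DMSO vehicle for no effect and reference control for full effect; nearly all actives have a fitted effect of over 55% in size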
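Cultures pregrown in 2.5% raffinose medium are shifted to minimal medium containing 2% galactose to express toxic FUS. Compounds are tested at several concentrations. After 24hr at 30C, growth is quantified at 600 nm absorbance.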
* hit, by the source's call; i = inactive; ? = inconclusive; nt = no result shown; [ ] = dose if it differs, or a comment. Unless noted, calls follow the shape of the dose curve; as a rule, active = well fitted curve in the direction sought with a large enough effect; inconclusive = small, poorly fitted or top-dose-only effect, or another doubt; inactive = no such curve, though single readings can be large; an effect the other way counts as inactive or inconclusive. Potency is read from the fitted curve at half-maximal effect.

SMILES	TDP43 rescue	aSyn rescue	PTAP TSG101 blk	Abeta rescue	FUS suppressor
O=C(Nc1nccs1)c1cc(-c2ccccc2)nc2ccccc12	14µM*	-20%	-1%	i	i
Cc1ccc(S(=O)(=O)NCC(=O)NCC2COc3ccccc3O2)cc1C (centres undefined)	5%	-4%	0%	i	i
CC(=O)C1=CCC(c2ccccc2)N(S(=O)(=O)c2ccc(Cl)cc2)C1 (centres undefined)	?	?	nt	i	?
COc1cc([N+](=O)[O-])cc(/C=N/NC(=O)C(C)Nc2ccccc2C)c1O (centres undefined)	20µM*	2%	1%	i	nt
COc1ccc(NC(=O)c2ccccc2-c2ccccc2)cc1	15%[9.22 µM]	-19%	0%	i	i
COc1ccc(C2=Nc3ccccc3N(C(=O)c3ccc(C(F)(F)F)cc3)C2C(=O)NCc2ccccc2)cc1 (centres undefined)	-2%	9%	nt	i	22µM*
Cc1cc(Nc2cccc(Cl)c2C)n2nc(Cc3ccccc3)nc2n1	22µM*	nt	nt	i	i
S=C(c1ccc(-c2cc(Cl)ccc2Cl)o1)N1CCOCC1	13µM*	-13%	-2%	i	i
O=C1COc2ccccc2C(c2nnnn2Cc2ccccc2)N1Cc1cccs1 (centres undefined)	nt	nt	nt	nt	i
CCc1c(C)sc(NC(=O)CC#N)c1C#N	-2%	-2%	-5%	i	10µM*
C=C1C(=O)[C@]23C[C@H]1CC[C@H]2[C@]1(C)[C@@H](O)CC[C@@](C)(C(=O)O)[C@H]1C[C@@H]3O	26%	20%	nt	i	i
COC(=O)c1cnc(Nc2nc(CN)cs2)nc1C(F)(F)F	13%	-5%	nt	i	i
Cn1c(-c2c(N)n(CCCc3ccccc3)c3nc4ccccc4nc23)nc2ccccc21	?	-25%	-4%	i	32µM*
CC(=O)Nc1ccc(Nc2nc(C)c([N+](=O)[O-])c(Nc3ccc(NC(C)=O)cc3)n2)cc1	25%	0%	-3%	i	i
COc1ccc(-c2nc3sc(CCNS(=O)(=O)c4c(C)cc(C)cc4C)c(C)n3n2)cc1	35µM*	nt	nt	?	i
Cc1ccc(C(C)C)c(OCCSc2nc3ccccc3n2CC(O)CO)c1 (centres undefined)	35µM*	nt	nt	i	i
Cc1sc2ccccc2[n+]1CC(=O)c1ccccc1	11µM*	7%	-1%	i	?
COC(=O)[C@]12C[C@H](CC(=O)N3CCC(c4ccccc4)CC3)C(=O)N(Cc3ccc4c(c3)OCO4)C1=C[C@H](C(C)C)O[C@@H]2C1CC1	nt	nt	nt	nt	i
Cc1ccc2c(c1)CCCN2C(=O)c1ccoc1C	-18%	2%	-7%	i	5.6µM*
O=C(Oc1ccccc1C(=O)Nc1ccccc1)c1ccccc1Br	11µM*	-2%	-6%	i	i
Cc1ccc(C(=O)c2cccc(N)c2)cc1C	3%	8%	-2%	i	i
c1ccc(Cn2ncc3c(Nc4ccccc4)ncnc32)cc1	13µM*	-6%	-7%	i	i
O=C(CN1CCCc2ccccc21)NCc1ccc2c(c1)OCO2	11µM*	15%	1%	i	i
CCOc1ccc(CC(=O)N2CCN=C2SCc2ccc([N+](=O)[O-])cc2)cc1	?	-3%	-3%	i	i
CC(=O)CSc1nc(-c2ccccc2)c(-c2ccccc2)o1	16µM*	8%	-4%	i	i
SMILES	TDP43 rescue	aSyn rescue	PTAP TSG101 blk	Abeta rescue	FUS suppressor
CCn1c(-c2cccnc2Cl)nc2cc(Cl)c(Cl)cc21	?	29%	-7%	i	i
CCCCS(=O)(=O)c1oc(-c2ccc(F)cc2)nc1S(=O)(=O)c1ccccc1	14µM*	nt	nt	i	i
COc1cccc(C(=O)OCC(=O)Nc2ccccc2N2CCOCC2)c1	?	0%	-2%	i	i
NC(=S)NN=C(c1ccccc1)c1ccccc1	13µM*	-22%	0%	?	i
C[C@@H]1CCCCO[C@@H](CN(C)S(=O)(=O)c2ccccc2)[C@@H](C)CN([C@H](C)CO)C(=O)c2cc(NS(=O)(=O)c3ccc(F)cc3)ccc2O1	21%	-2%	nt	i	14µM*
CCOC(=O)c1c(CN2CCOCC2)n(-c2ccccc2)c2cc(Br)c(OC)cc12	16µM*	-2%	-5%	i	i
C=Cc1ccc(C2=CC(=O)C[C@H](c3ccc(OC)cc3)C2)cc1	15%	8%	2%	i	i
Cc1cc(NC(=O)c2ccc3c(c2)N(Cc2cccc(Cl)c2)C(=O)c2ccccc2S3(=O)=O)ccc1Br	-7%	5%	nt	i	?
Cc1ccc(S(=O)(=O)Nc2ccc3nc(C)sc3c2)c(C)c1	13µM*	5%	-5%	i	i
COc1ccc(-n2c(=O)c3c(c4cc(OC)ccc4n3C)n(Cc3c(F)cccc3Cl)c2=O)cc1	10%	nt	nt	i	i
CC(=O)Nc1nnc(-c2ccc3c(c2)CCCC3)o1	32µM*	-10%	-1%	i	i
COc1ccc(OC)c(NC(=O)N2c3ccccc3Sc3ccccc32)c1	-1%[9.22 µM]	nt	nt	i	i
COC(=O)C1CCN(C(=O)COc2ccc(Cl)cc2)CC1	1%	3%	-2%	i	i
COc1cc2c(cc1OC)C(COc1ccc(F)cc1)N(C(=O)Cc1ccc(F)cc1)CC2 (centres undefined)	nt	nt	nt	i	i
COc1cc(/C=C/C(=O)OCC(=O)Nc2cc(S(=O)(=O)N3CCCCC3)ccc2C)ccc1O	6%	-8%	-3%	i	25µM*
COc1ccccc1NC(=O)CSc1nnc(-c2ccccc2C)o1	20µM*	nt	nt	i	i
Cc1ccc(-c2nnc3c4ccccc4c(C)nn23)cc1NC(=O)c1ccccc1Cl	14%	nt	nt	i	i
Cc1ccc(S(=O)(=O)N2C[C@H]3C(=O)C[C@@H](c4ccccc4)N(S(C)(=O)=O)[C@H]3C[C@H]2c2ccccc2)cc1	?	-3%	nt	i	?
Cc1ccc(C)c2c1cc(C)c1nnc(SCC(=O)c3cccs3)n12	22µM*	16%	0%	i	i
c1ccc(NC2=NCCN2CC2CCC2)cc1	15%	2%	0%	i	i
O=C(Oc1ccc2c(c1)OCO2)C12CC3CC(CC(C3)C1)C2	?	0%	0%	i	i
CC(C)(C)c1ccc(S(=O)(=O)Nc2noc3ccccc23)cc1	20µM*	-11%	-2%	i	i
CCn1ccc2c(OCC(=O)Nc3ccc(C)c(Cl)c3)cccc2c1=O	22µM*	nt	nt	i	?
CCN(Cc1ccccc1)C(=O)C1CCC(CNS(=O)(=O)c2ccc3c(c2)CCCC(=O)N3)CC1 (centres undefined)	4%	nt	nt	i	?
COc1cccc(C2=CC(=O)C[C@H](c3ccc(Cl)cc3)C2)c1	13µM*	11%	-6%	i	?
COc1ccc(-c2noc(CSc3nnc(Cc4ccccc4)n3-c3ccc(F)cc3)n2)cc1	35µM*	nt	nt	i	14µM*
Cc1nc2c(-c3ccc(Cl)cc3)cnn2c(N)c1-c1ccc(F)cc1	15%	4%	-1%	i	i
